Hits are enriched below; roughly 2.3% of the tested compounds scored in any of these assays.
IDE cell activ – boosts human insulin-degrading enzyme activity in HEK cells; P14735; FAbeta-B cleavage, fluorescence polarization; 0% vehicle, 100% cell-free pure enzyme wells; activation, % at 5.96 µM; 0.073% of 340,000 active; AID 493087;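 active means activation above the mean of all tested compounds plus 3 SD, set per screening campaign, cut at about 17% in these data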
IDE inh – inhibits human insulin-degrading enzyme in HEK cells. FAbetaB cleavage, fluorescence polarization. P14735. inhibition, % at 5.59 µM. 0.41% of 320,000 active;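 active means percent inhibition above the average of all tested compounds plus 3 SD, set per screening campaign, cut at about 16% in these data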;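 further: IDE supplied by intact live HEK cells; FP after avidin binding of uncleaved biotin substrate so inhibition keeps polarization high; 0% = DMSO wells and 100% = 60 µM reference IDE inhibitor Ii1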
TPT1 inh – blocks Candida albicans tRNA 2'-phosphotransferase | recombinant caTPT1, FP RNA substrate dephosphorylation | inhibition, % at 5 µM | 0.81% of 300,000 active | AID 1962;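 active means inhibition above the mean of all tested compounds plus 3 SD, set per screening campaign, cut at about 24% in these data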;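 further: plate controls were DMSO alone for no effect and ferristatin control at 100 nM for full effect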
Calb FLC – C. albicans growth modulation with fluconazole; AID 1979; 0.57% of 300,000 active; C. albicans CaCi-2 (fluconazole-resistant clinical isolate) + fluconazole, Alamar Blue growth, 48 h; growth inhibition, % (no concentration beside the values);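 active means growth inhibition above about 58% in most replicates, limit read from the data, passing the limit was not always enough; inconclusive means exactly half the replicates above a set limit; inactive means most replicates below a set limit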;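 further: all wells also contain fluconazole at 8 µg/ml as a sub-toxic cotreatment; 0% = median of DMSO wells and 100% = median of geldanamycin control wells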
Rin1-Abl PPI inh – inhibitors of human Rin1-Abl protein interaction; P00519+Q13671; TR-FRET Rin1/Abl binding, biochemical; inhibition, % at 7.35 µM; 0.4% of 360,000 active; AID 588664; in the data active means inhibition above about 5%, passing the limit was not always enough
Rpn11 block – blocks the human proteasome subunit Rpn11; human 26S proteasome, Ub4-pepOG fluorescence polarization; 20S core pre-blocked with epoxomicin; inhibition, % at 20 µM; 0.59% of 360,000 active;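 active means inhibition at 20 µM, scaled to each plate's controls, above about 33%, limit read from the data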
Rpn11 confirm – Rpn11 inhibition confirmation, single concentration; shares compounds with Rpn11 block; purified human 26S proteasome, Ub4-pepOG fluorescence polarization; proteasome pretreated with epoxomicin; inhibition, % at 20 µM; 29% of 1,900 active
MMP-2 counter – blocks human MMP-2, flagging nonselective RPN11 hits; shares compounds with Rpn11 block; recombinant MMP-2, FRET peptide cleavage fluorescence; inhibition, % at 20 µM; 4% of 1,900 active; AID 602330;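 further: human MMP-2 activated beforehand with APMA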
Target sequence (P08253 whole entry, looked up): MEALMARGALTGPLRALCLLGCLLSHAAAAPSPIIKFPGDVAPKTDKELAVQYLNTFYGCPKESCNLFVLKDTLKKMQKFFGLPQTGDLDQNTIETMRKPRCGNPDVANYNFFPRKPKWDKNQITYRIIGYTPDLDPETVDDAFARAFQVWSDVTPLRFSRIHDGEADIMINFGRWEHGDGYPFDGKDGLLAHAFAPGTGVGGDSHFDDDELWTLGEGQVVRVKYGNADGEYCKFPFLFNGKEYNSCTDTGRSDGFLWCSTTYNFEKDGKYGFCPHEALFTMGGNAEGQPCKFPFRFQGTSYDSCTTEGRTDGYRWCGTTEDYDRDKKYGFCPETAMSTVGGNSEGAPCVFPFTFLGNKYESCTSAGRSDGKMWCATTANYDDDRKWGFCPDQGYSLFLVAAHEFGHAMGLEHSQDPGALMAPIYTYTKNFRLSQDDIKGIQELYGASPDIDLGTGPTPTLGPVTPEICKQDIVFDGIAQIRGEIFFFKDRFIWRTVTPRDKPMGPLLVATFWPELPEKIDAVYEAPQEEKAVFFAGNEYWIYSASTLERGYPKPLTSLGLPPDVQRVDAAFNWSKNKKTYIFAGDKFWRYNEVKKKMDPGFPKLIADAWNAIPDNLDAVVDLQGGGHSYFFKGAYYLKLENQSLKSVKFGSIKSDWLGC
Thrombin FP – blocks bovine thrombin, flagging nonselective RPN11 hits; shares compounds with Rpn11 block; bovine thrombin cleavage of Ub4-pepOG, fluorescence polarization; inhibition, % at 20 µM; 13% of 1,900 active;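 active means mean inhibition at least 40% at 20 µM, or signal 3 deviations below plate average, so some actives read negative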;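 further: plate controls were thrombin with DMSO for no effect and buffer wells lacking thrombin for full effect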
Numbers without * were called inactive. Unless noted, no stated cut-off is given here; in the data, active means inhibition above about 40%; inactive means the rest.

Results for COC(=O)c1ccc2c(c1)C(C)(C)C(/C=C/c1ccc(OC)c(OC)c1OC)=[N+]2C ?
IDE cell activ: -3.1; IDE inh: 0.5; TPT1 inh: 2.4; Calb FLC: -1.2; Rin1-Abl PPI inh: 3.0; Rpn11 block: 8.1

Results for CC(=O)Nc1ccc(S(=O)(=O)NCCC(=O)OCC(=O)c2cc(C)ccc2C)cc1 ?
IDE cell activ: -1.9; Rin1-Abl PPI inh: -0.6; Rpn11 block: -3.9

How did O=C(N/N=C/c1cc(Br)c(O)c(Br)c1)c1cc2c(ccc3ccccc32)o1 do in these assays?
IDE cell activ: 0.5; Calb FLC: 109.0*; Rin1-Abl PPI inh: 2.5; Rpn11 block: 73.9*; Rpn11 confirm: 59.0*; MMP-2 counter: -6.4; Thrombin FP: 138.9*

What do the screens show for `CCOc1ccc(N=C2NC(=O)S/C2=C\c2ccc(N(C)C)cc2)cc1`?
IDE cell activ: -13.1; IDE inh: 13.0; TPT1 inh: 7.9; Calb FLC: -1.1; Rin1-Abl PPI inh: -1.5

Results for CCc1ccc(-c2cc(C(=O)N/N=C/c3ccccn3)[nH]n2)cc1 ?
IDE cell activ: 0.1; IDE inh: 1.1; TPT1 inh: 0.0; Calb FLC: -1.7; Rin1-Abl PPI inh: -2.2; Rpn11 block: 2.4

How did CCOc1nc2cnccc2n(CC(=O)Nc2ccccc2C(=O)OC)c1=O do in these assays?
IDE cell activ: 6.2; IDE inh: -3.4; TPT1 inh: -0.3; Calb FLC: -3.5; Rin1-Abl PPI inh: -0.5; Rpn11 block: 69.9*; Rpn11 confirm: 3.3; MMP-2 counter: -5.3; Thrombin FP: 2.2

What do the screens show for `Cc1onc(-c2ccccc2)c1C(=O)N/N=C/c1cc(Br)c(O)c(Br)c1`?
IDE cell activ: 7.3; Calb FLC: -0.9; Rin1-Abl PPI inh: -1.0; Rpn11 block: 41.8*; Rpn11 confirm: 1.5; MMP-2 counter: 31.1; Thrombin FP: 4.2

What do the screens show for `CS(=O)(=O)c1ccc(C(=O)OCC(=O)NCc2cccs2)cc1[N+](=O)[O-]`?
IDE cell activ: 1.1; IDE inh: 4.9; Rin1-Abl PPI inh: 0.3; Rpn11 block: 41.0*; Rpn11 confirm: -23.5; MMP-2 counter: -31.8; Thrombin FP: -32.8

What do the screens show for `CCS(=O)c1ccccc1C(=O)OCC(=O)N1CCC(c2ccccc2)=N1` (stereo not drawn)?
IDE cell activ: 1.3; IDE inh: 3.9; Rin1-Abl PPI inh: 1.7; Rpn11 block: -0.2

How did COC(=O)CCC(=O)N1CCCC(N2CCN(c3ccc(OC)cc3)CC2)C1 (stereo not drawn) do in these assays?
IDE cell activ: 4.4; IDE inh: 6.2; TPT1 inh: 2.3; Calb FLC: -0.3; Rin1-Abl PPI inh: 0.1; Rpn11 block: 54.7*; Rpn11 confirm: -0.4; MMP-2 counter: -55.0; Thrombin FP: -0.5

How did CCn1ncc(Br)c1C(=O)Nc1cccc(C(C)=O)c1 do in these assays?
IDE cell activ: 0.7; IDE inh: -2.8; TPT1 inh: -3.7; Calb FLC: -4.7; Rin1-Abl PPI inh: -1.1; Rpn11 block: -2.5

How did O=C(O)CN1C(=O)CC(c2ccccc2)CC1=O do in these assays?
IDE cell activ: -1.5; IDE inh: 2.5; TPT1 inh: 1.1; Calb FLC: -19.0; Rin1-Abl PPI inh: -0.6; Rpn11 block: 3.1

Results for Cc1cc(C(F)(F)F)c(C#N)c(SCC(=O)Nc2nc3cc(Br)ccc3s2)n1 ?
IDE cell activ: -2.4; IDE inh: -4.0; TPT1 inh: 15.4; Calb FLC: 27.5; Rin1-Abl PPI inh: 1.2; Rpn11 block: 52.9*; Rpn11 confirm: 29.7; MMP-2 counter: 7.4; Thrombin FP: -12.7

What do the screens show for `COc1ccc(N(C)C(=O)CC2(CC(=O)O)CCCCC2)cc1`?
IDE cell activ: 6.2; IDE inh: 1.1; TPT1 inh: -2.0; Calb FLC: 0.2; Rin1-Abl PPI inh: -1.1; Rpn11 block: 57.0*; Rpn11 confirm: -1.6; MMP-2 counter: -34.2; Thrombin FP: 0.1

What do the screens show for `CN=C1S/C(=C\c2ccc(O)c(OC)c2)C(=O)N1C`?
IDE inh: 10.2; TPT1 inh: 2.2; Calb FLC: 2.5; Rin1-Abl PPI inh: -5.6; Rpn11 block: 11.9

How did Cc1ccsc1C1C(C(=O)O)c2ccccc2C(=O)N1C (stereo not drawn) do in these assays?
IDE cell activ: 6.8; IDE inh: 0.3; TPT1 inh: -6.1; Calb FLC: -0.2; Rin1-Abl PPI inh: 0.8; Rpn11 block: 145.9*; Rpn11 confirm: -10.0; MMP-2 counter: -43.3; Thrombin FP: -14.2

Results for CCN(CC)CCCNC(=O)c1nn(-c2ccc(OC)cc2OC)c(=O)c2ccccc12 ?
IDE cell activ: 3.2; IDE inh: 2.0; TPT1 inh: -1.8; Calb FLC: 5.0; Rin1-Abl PPI inh: -0.2; Rpn11 block: 47.8*; Rpn11 confirm: 11.4; MMP-2 counter: 3.9; Thrombin FP: 15.2

How did Cc1cc(SCC(=O)NN)c2cc(Br)ccc2n1 do in these assays?
IDE cell activ: -4.2; IDE inh: 3.6; TPT1 inh: 1.1; Calb FLC: -1.0; Rin1-Abl PPI inh: -6.2; Rpn11 block: 43.2*; Rpn11 confirm: 2.7; MMP-2 counter: -28.4; Thrombin FP: -5.0

What do the screens show for `CC(=O)Oc1ccc(/C=N\NC(=O)c2cc3c(ccc4ccccc43)o2)cc1`?
IDE cell activ: -2.7; IDE inh: 0.5; TPT1 inh: -3.4; Calb FLC: 38.6; Rin1-Abl PPI inh: -0.1; Rpn11 block: 129.1*; Rpn11 confirm: 55.5*; MMP-2 counter: -201.5; Thrombin FP: -14.8

Results for NS(=O)(=O)c1ccc(NC(=O)c2ccc(-c3ccccc3)cc2)cc1 ?
Rin1-Abl PPI inh: 0.6; Rpn11 block: 100.8*; Rpn11 confirm: 119.2*; MMP-2 counter: 13.5; Thrombin FP: 17.5

What do the screens show for `S=C(NCCN1CCCCC1)Nc1ccc(Br)cc1`?
IDE cell activ: 0.5; IDE inh: 3.5; TPT1 inh: -2.8; Calb FLC: 2.6; Rin1-Abl PPI inh: -0.6; Rpn11 block: -0.5

Screens from PubChem.
